# Results taken from PubChem BioAssay (NCATS).
# “And” between values parts separate entries of the source, which are not always exact repeats. Identical values can stand only once. Records with an inconclusive call do not appear. Unmarked numbers belong to inactive results. The call rests on the fitted dose curve; in most records, active means well fitted curve in the direction sought with a large enough effect; inconclusive means small, poorly fitted or top-dose-only effect, or another doubt; inactive means no such curve, though single readings can be large or run the other way.
# Test: qHTS Assay for Identifying Gametocytocidal Compounds (AID 743244);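 further: actives lower the fluorescent signal which means gametocytes are killed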
# Conditions: P. falciparum 3D7 stage III-V gametocytes, alamarBlue, 72 h; max response: hits give low values
# Outline: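 Using 20,000 stage III–V 3D7 gametocytes per well, compounds were incubated 72 h under 37 °C/5% CO2. Viability was then assessed by 24 h alamarBlue reduction, measured fluorometrically at 525/598 nm.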
# On the % scale 0 is the no-effect control and ±100 the full control effect.
row,SMILES,max response
1,CCC(C)(S(=O)(=O)CC)S(=O)(=O)CC,7.4%
2,CC(=O)OC1CN2CCC1CC2 (stereo unspecified),-0.102%
3,COC(=O)[C@@H]1[C@H]2CC[C@@H](C[C@H]1OC(=O)c1ccccc1)N2C,5.25%
4,CC(Cc1ccccc1)NC=O (stereo unspecified),-3.98%
5,C[C@]12C=CC(=O)C=C1CC[C@@H]1[C@@H]2CC[C@]2(C)OC(=O)CC[C@@H]12,-1.22%
6,Cn1sc(Cl)cc1=O,0.945%
7,C[N+]1([O-])[C@@H]2CC[C@H]1CC(OC(=O)C(CO)c1ccccc1)C2 (stereo partly specified),6.16% and -9.54%
8,CCNC1(c2cccs2)CCCCC1=O (stereo unspecified),-0.213%
9,CN1[C@H]2CC[C@@H]1[C@@H](C(=O)O)[C@@H](OC(=O)c1ccccc1)C2,17.6% and -3.85%
10,Oc1ccc2c3c1O[C@H]1[C@@H](O)CC[C@@]4(O)[C@@H](C2)N(CC2CCC2)CC[C@]314,2.47%
11,O=c1[nH]cc(N(CCCl)CCCl)c(=O)[nH]1,-3.92%
12,CCC(N)Cc1c[nH]c2ccccc12 (stereo unspecified),2.35% and -8.43%
13,C[C@]12CC[C@H]3[C@@H](CCC4=C(Cl)C(=O)CC[C@@]43C)[C@@H]1CC[C@@H]2O,-5.5%
14,CC1(C)[C@H](C=C(Cl)Cl)[C@H]1C(=O)OCc1c(F)c(F)cc(F)c1F,0.31%
15,CO[C@H]1[C@@H](O)C[C@H](O[C@H]2[C@@H](O)C[C@H](O[C@H]3[C@@H](O)C[C@H](O[C@H]4CC[C@@]5(C)[C@H](CC[C@@H]6[C@@H]5C[C@@H](O)[C@]5(C)[C@@H](C7=CC(=O)OC7)CC[C@]65O)C4)O[C@@H]3C)O[C@@H]2C)O[C@@H]1C,-9.7%
16,FC(F)OC(F)(F)C(F)Cl (stereo unspecified),-4.54%
17,CN(C)CCCCCCN(C)C (tested in a mixture with another compound),14.8%
18,C[C@]12CCC(=O)C=C1C=C[C@@H]1[C@@H]2CC[C@@]2(C)[C@H]1CC[C@@]2(O)CCC(=O)O,16.5%

row,SMILES,max response
1,OC[C@@H](O)[C@H]1O[C@@H]2O[C@H](C(Cl)(Cl)Cl)O[C@@H]2[C@H]1O,13.7%
2,C[C@@H]([C@H](O)c1ccccc1)N(C)C,8.71%
3,CNC(=O)OCC[N+](C)(C)C,-1.58%
4,C=CCN1CC[C@]23c4c5ccc(O)c4O[C@H]2[C@@H](O)C=C[C@H]3[C@H]1C5,2.17%
5,CCNC(C)Cc1cccc(C(F)(F)F)c1 (stereo unspecified),22.8%
6,ClC1=C(Cl)[C@]2(Cl)[C@@H]3[C@H]4C[C@H]([C@@H]5O[C@H]45)[C@@H]3[C@@]1(Cl)C2(Cl)Cl,19.8%
7,CC(N)Cc1ccc(O)cc1 (stereo unspecified),1.03%
8,CCC1(c2ccccc2)C(=O)NC(=O)N(C)C1=O (stereo unspecified),-0.22%
9,COC1=CC=C2[C@H]3Cc4ccc(OC)c5c4[C@@]2(CCN3C)[C@H]1O5,13.9%
10,CC(=O)O[C@H]1C[C@H](O[C@H]2[C@@H](O)C[C@H](O[C@H]3[C@@H](O)C[C@H](OC4CC[C@@]5(C)[C@H](CC[C@@H]6[C@@H]5CC[C@]5(C)[C@@H](C7=CC(=O)OC7)CC[C@]65O)C4)O[C@@H]3C)O[C@@H]2C)O[C@H](C)[C@H]1O[C@@H]1O[C@H](CO)[C@@H](O)[C@H](O)[C@H]1O (stereo partly specified),9.96%
11,S=C(S)N1CCNCC1,-5.89%
12,C=CC[C@]1(O)CC[C@H]2[C@@H]3CCC4=CCCC[C@@H]4[C@H]3CC[C@@]21C,15.3%
13,O=C(NC(=O)c1c(F)cccc1F)Nc1ccc(Cl)c(Oc2ncc(C(F)(F)F)cc2Cl)c1,-9.15%
14,C[C@]12CC[C@H]3[C@@H](CCC4=C(O)C(=O)CC[C@@H]43)[C@@H]1CC[C@@H]2OC(=O)CCC1CCCC1,-3.51%
15,CCC1C(C)=NN=C(c2ccc(OC)c(OC)c2)c2cc(OC)c(OC)cc21 (stereo unspecified),2.95%
16,CN[C@H]1C[C@@H](N)[C@H](O)[C@@H](O[C@@H]2O[C@H](CO)[C@H](O)[C@@H]3OC4(O[C@H]23)O[C@H](C(N)CO)[C@H](O)[C@H](O)[C@H]4O)[C@@H]1O (stereo partly specified),-0.708% and -7.43%
17,CCON=O,-5.54%
18,C[C@@H](Cc1ccccc1)N(C)C,-7.23%
